# Source: PubChem BioAssay
# Hits are enriched below; roughly 3.3% of the tested compounds scored in any of these assays.
# FH mod: Identification of activators of human fumarate hydratase by quantitative high-throughput screening. Fumarate hydratase, mitochondrial (Homo sapiens), P07954. FH coupled MDH/diaphorase resazurin fluorescence, 15 min. Potency, µM (highest dose often 79.9 µM), without a hit: at the top dose activity change, negative = inhibition, usual class: inhibitors. 54,000 tested, 0.22% active. AID 1347055, 2019; also: potency is read from the fitted curve at half-maximal effect; % is scaled to controls: 0 for no effect and ±100 for the full control effect; the screen sought activators but most active calls are inhibition curves; nearly all actives have a fitted effect of over 45% in size
# Target sequence (P07954 whole entry, looked up): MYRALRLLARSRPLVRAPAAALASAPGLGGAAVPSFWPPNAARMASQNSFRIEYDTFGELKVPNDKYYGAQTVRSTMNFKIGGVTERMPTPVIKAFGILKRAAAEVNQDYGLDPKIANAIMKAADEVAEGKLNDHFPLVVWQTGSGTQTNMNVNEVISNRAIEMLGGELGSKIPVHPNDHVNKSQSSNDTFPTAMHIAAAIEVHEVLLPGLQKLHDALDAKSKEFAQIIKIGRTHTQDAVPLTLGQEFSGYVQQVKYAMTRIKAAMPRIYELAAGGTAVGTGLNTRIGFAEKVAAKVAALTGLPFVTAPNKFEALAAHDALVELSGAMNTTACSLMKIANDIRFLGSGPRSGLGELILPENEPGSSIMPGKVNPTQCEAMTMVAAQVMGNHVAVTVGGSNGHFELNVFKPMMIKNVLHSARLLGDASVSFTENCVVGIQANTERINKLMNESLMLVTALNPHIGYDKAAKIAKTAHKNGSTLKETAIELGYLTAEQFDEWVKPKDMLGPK
# S16 F2sN tox: S16 Schwann cell cytotoxicity. S16 Pmp22-F2sN Schwann cells viability, CellTiter-Glo, 24 h. Potency, µM (titrated, usually from 57.5 µM), for inactives: at the highest dose activity change, negative = cytotoxicity, actives largely listed as cytotoxic. 43,000 tested, 0.48% active; also: potency is read from the fitted curve at half-maximal effect; % is scaled to controls: 0 for no effect and ±100 for the full control effect; nearly all actives have a fitted effect of over 65% in size
#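 Luminescence from CellTiter-Glo, read by CCD camera after a 15 min room-temperature incubation, served as the viability signal. Reporter Schwann cells (S16 Pmp22-F2sN) had been treated with pin-transferred compounds for 24 h at 37C.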
# PMP22 txn prim: PMP22 gene transcription modulation; S16 Pmp22-F2sN Schwann cells (luciferase reporters placed in the Pmp22 gene), FLuc/NLuc coincidence luminescence, 24 h; Potency, µM (series often up to 57.5 µM), for the others: at the top dose activity change, negative = inhibition, most hits filed as inhibitors; 43,000 tested, 2% active; active = clear falling dose curves in both reporters; inconclusive = both reporters move, but less clearly or upward; inactive = either reporter flat; the % is the NLuc reporter signal; also: potency is read from the fitted curve at half-maximal effect; % is scaled to controls: 0 for no effect and ±100 for the full control effect
#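 Schwann cells carrying the coincidence reporter were exposed to library compounds for 24 h at 37C, then lysed and read for FLuc and, after quenching, NLuc luminescence on a CCD imager.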
# pS6 MEF inh: reduces mTORC1 signaling in Tsc2 and p53 null MEF cells; Tsc2-/- p53-/- MEF, phospho-rpS6 immunofluorescence/PI, 24 h; Potency, µM (highest dose often 38.3 µM), without a hit: at the highest dose activity change, negative = inhibition, usual class: inhibitors; 44,000 tested, 0.78% active; AID 493208;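 also: potency is read from the fitted curve at half-maximal effect; plate controls were DMSO for no effect and rapamycin for full effect; nearly all actives have a fitted effect of over 50% in size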
#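 Read-out: phospho-S6 Alexa-488 intensity over PI intensity per well, scored as % active cells using thresholds from rapamycin (7.5 nM) and DMSO controls. Tsc2-/-, p53-/- MEFs exposed to compound for 24 h; PI cell count recorded as viability.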
# HTT prom inh: inhibitors of huntingtin promoter activity; Potency, µM (titrated, usually from 57.5 µM), for the others: at the top dose activity change, negative = inhibition, most hits filed as inhibitors; 48,000 tested, 0.93% active; AID 1508623; HEK293 HTT promoter firefly luciferase reporter, 24 h; also: potency is read from the fitted curve at half-maximal effect; nearly all actives have a fitted effect of over 50% in size
#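 Firefly luciferase readout (Dual-Glo, 10 min RT) after 24 h, 37 °C compound exposure (final up to 57.5 uM) of HEK293 reporter cells cultured 24 h beforehand; PTC124 at 50 uM final as control inhibitor; activity scaled vehicle 0%, zero RLU -100%.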
# HTT-AS act: activates huntingtin-antisense promoter activity. HEK293 HTT-AS promoter firefly luciferase reporter, 24 h; response scale: percent change from vehicle, -100% = no light. Potency, µM (highest dose often 57.5 µM), without a hit: at the highest dose activity change, positive = activation, most hits filed as activators. 48,000 tested, 0.24% active; also: potency is read from the fitted curve at half-maximal effect; nearly all actives have a fitted effect of over 55% in size
#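 Firefly luciferase readout (Dual-Glo, 10 min RT) after 24 h, 37 °C compound exposure (final up to 57.5 uM) of HEK293 reporter cells cultured 24 h beforehand; PTC124 at 50 uM final as control inhibitor; activity scaled vehicle 0%, zero RLU -100%.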
# NLuc sat counter: inhibits NanoLuc at saturating substrate, PMP22 counter-screen | shares compounds with PMP22 txn prim | Secreted NLuc enzyme (filtered S16 cell medium), Nano-Glo luminescence | Potency, µM (titrated, usually from 57.5 µM), for the others: at the highest dose activity change, negative = inhibition, most hits filed as inhibitors | 690 tested, 4% active | AID 1508638; also: potency is read from the fitted curve at half-maximal effect; % is scaled to controls: 0 for no effect and ±100 for the full control effect
# NLuc Km ctr: counter-screen for PMP22 expression modulators: NanoLuc inhibition at Km; shares compounds with PMP22 txn prim; secreted NLuc enzyme, coelenterazine luminescence, Km conditions; Potency, µM (doses to about 57.5 µM), for inactives: at the highest dose activity change, negative = inhibition, actives largely listed as inhibitors; 690 tested, 5% active; also: potency is read from the fitted curve at half-maximal effect; % is scaled to controls: 0 for no effect and ±100 for the full control effect
# FLuc ctr PMP22: inhibits firefly luciferase, PMP22 counter-screen; AID 1508640; 690 tested, under 10 active; purified P. pyralis FLuc, luminescence, 10 min; Potency, µM (highest dose often 57.5 µM), inactives show top-dose activity, negative = inhibition, actives largely listed as inhibitors; shares compounds with PMP22 txn prim; also: % of control where 0% means no effect
# S16 F2sN tox cnf: S16 Schwann cell cytotoxicity, confirmatory; shares compounds with PMP22 txn prim; 690 tested, 7% active; Potency, µM (top dose mostly 57.5 µM), without a hit: at the top dose activity change, negative = viability loss, most hits filed as cytotoxic; AID 1508641; S16 Schwann cells viability, CellTiter-Glo ATP luminescence, 24 h; also: potency is read from the fitted curve at half-maximal effect; % is scaled to controls: 0 for no effect and ±100 for the full control effect
# PMP22 txn cnf: confirmation of modulators of PMP22 gene transcription in S16 cells. shares compounds with PMP22 txn prim. 690 tested, 22% active. S16 Schwann cells Pmp22-F2sN, dual luciferase, 24 h. Potency, µM (titrated, usually from 57.5 µM), for the others: at the highest dose activity change, negative = inhibition, hits mostly inhibitors; active = clear falling dose curves in both reporters; inconclusive = both reporters move, but less clearly or upward; inactive = either reporter flat; the % is the FLuc reporter signal; also: potency is read from the fitted curve at half-maximal effect
# PMP22 HiBiT cnf: confirmation of modulators of rat PMP22 protein expression; shares compounds with PMP22 txn prim; S16 Schwann cells Pmp22-HiBiT, luminescence, 48 h; Potency, µM (titrated, usually from 27.9 µM), for inactives: top-dose activity change, negative = inhibition, hits mostly inhibitors; 95 tested, under 10 active; AID 1508647
# Target sequence (P25094 whole entry, looked up): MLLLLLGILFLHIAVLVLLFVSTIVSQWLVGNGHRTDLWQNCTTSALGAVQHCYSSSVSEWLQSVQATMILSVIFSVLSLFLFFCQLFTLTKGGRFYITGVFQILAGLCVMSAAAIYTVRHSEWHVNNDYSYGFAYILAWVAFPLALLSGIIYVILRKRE
# Starred values were filed as active, the others as inactive; ? = inconclusive; . = no result given; [ ] = dose if it differs, or a comment. Unless noted, calls follow the shape of the dose curve; as a rule, active = well fitted curve in the direction sought with a large enough effect; inconclusive = small, poorly fitted or top-dose-only effect, or another doubt; inactive = no such curve, though single readings can be large; an effect the other way counts as inactive or inconclusive.
SMILES,FH mod,S16 F2sN tox,PMP22 txn prim,pS6 MEF inh,HTT prom inh,HTT-AS act,NLuc sat counter,NLuc Km ctr,FLuc ctr PMP22,S16 F2sN tox cnf,PMP22 txn cnf,others
C=C1CCC2(OC1)OC1CC3C4CC=C5CC(O)CC(O[C@@H]6OC[C@H](OC(=O)C(O)C(C)CC)[C@H](O)[C@H]6O[C@@H]6O[C@@H](C)[C@H](O)[C@@H](O)[C@H]6O)C5(C)C4CCC3(C)C1C2C (some centres undefined),5%[20.6 µM],.,.,.,.,.,.,.,.,.,.,
CC1=C(C(=O)OC2CCCCCC2)C(c2ccccc2Cl)CC(=O)N1 (centres undefined),0%,?,-19%,-10%,?,-33%,.,.,.,.,.,
Cc1ccc(Cc2c(C)nc3c(-c4ccccc4)c(C)[nH]n3c2=O)cc1,-2%,?,?,2%,?,-42%,.,.,.,.,.,
COc1cc(/C=C/C(=O)O[C@@H]2O[C@H](CO)[C@@H](O)[C@H](O)[C@H]2O)ccc1O,-9%[53.3 µM],.,.,.,.,.,.,.,.,.,.,
CCOC(=O)c1cc(NC(=O)c2ccccc2)c(=O)n2c1oc1ccc(Cl)cc12,-10%,?,?,-6%,-3%,1%,-4%,3%,6%,10%,?,
Cc1cc(C)cc(NC(=O)c2ccc3oc(=O)c(S(=O)(=O)c4ccc(F)cc4)cc3c2)c1,3%,-15%,11µM*,-9%,-12%,-53%,3%,6%,2%,-3%,-20%,
COc1ccc(NC(=O)CSc2nc(-c3ccco3)cc(C(F)(F)F)n2)cc1,3%,1%,?,-20%,-29%,-25%,-2%,7%,4%,10%,23%,
Cc1ccc(C(=O)Nc2ccc(CN3CCN(C)CC3)c(C(F)(F)F)c2)cc1C#Cc1cnc2[nH]ncc2c1,-4%,.,.,.,.,.,.,.,.,.,.,
CCc1ccc(CNC(=O)c2nn(-c3ccc(C)cc3)c(=O)c3c2c2ccccc2n3C)cc1,-24%,0%,2.8µM*,-1%,-12%,-25%,-5%,2%,1%,?,?,
CCCCCS(=O)(=O)c1oc(-c2cccs2)nc1S(=O)(=O)c1ccc(C)cc1,-2%,?,13µM*,4%,-3%,-10%,-9%,2%,-2%,?,17µM*,PMP22 HiBiT cnf=36%
CCN(Cc1ccccc1)C(=O)c1nn(-c2ccc(OC)cc2)c(=O)c2c1c1ccccc1n2C,-22%,?,19µM*,1%,?,-34%,-18%,-4%,3%,21%,-42%,
COc1ccc(NCc2cc3cc4c(cc3n(CC(=O)Nc3ccc(F)cc3F)c2=O)OCO4)cc1,?,-25%,18µM*,-5%,?,-26%,?,-3%,4%,5%,-8%,
C[C@@H](c1nc(-c2ccc(C#N)cc2)cs1)[C@](O)(Cn1cncn1)c1cc(F)ccc1F,-1%,.,.,.,.,.,.,.,.,.,.,
COc1ccc(-c2c(C)nn3c(N4CCN(c5cc(Cl)ccc5C)CC4)cc(C)nc23)cc1OC,-8%,13%,15µM*,-18%,-1%,-2%,-16%,?,3%,1%,-37%,
COc1ccc(CNC(=O)c2nc(SCc3ccc(C)cc3)ncc2Cl)cc1,-4%,-2%,?,-2%,-27%,-23%,.,.,.,.,.,
CCN(CC)CCn1c2c(c(SCC(=O)Nc3cccc(C(F)(F)F)c3)nc1=O)CCC2,-7%,-16%,16µM*,0%,-25%,-19%,-10%,0%,-1%,-8%,?,
COc1nnc(-c2ccc(N3CCCCC3)c(NC(=O)c3ccc(Cl)cc3)c2)c2ccccc12,1%,3%,15µM*,0%,-23%,-26%,?,0%,4%,-8%,?,
COc1cc(CNc2ccc3[nH]c(=O)[nH]c3c2)cc(Cl)c1OCc1ccccc1F,-11%,?,?,-14%,?,-32%,.,.,.,.,.,
CC(Oc1ccccc1)C(=O)Nc1ccccc1C(=O)OCc1cc(=O)n2nc(C3CC3)sc2n1 (centres undefined),1%,8%,6.5µM*,21%,?,5%,-10%,-3%,-14%,5%,-11%,
CC(C)c1ccc(CNc2n[nH]c(-c3ccco3)n2)cc1,7%,1%,-5%,-1%,30%,?,.,.,.,.,.,
Cc1cccc(-c2nnn3c2nc(NCc2ccc4c(c2)OCO4)c2ccccc23)c1,-13%,0%,17µM*,-11%,-4%,13%,-12%,-20%,-10%,-23%,15µM*,
COc1ccc(NS(=O)(=O)c2ccc3c(c2)CC(C)N3C(=O)C2CCC2)cc1OC (centres undefined),-21%,-12%,3µM*,-16%,1.8µM*,-50%,-17%,?,1%,-5%,?,
CCc1c(C)sc2c1CCN(Cc1ccccc1C#N)C2c1ccccc1 (centres undefined),-17%,-30%,?,3%,-13%,-5%,.,.,.,.,.,
O=C(Nc1c(-c2cccs2)nc2ccccn12)c1ccc(Cl)cc1,-3%,.,.,.,.,.,.,.,.,.,.,
CSc1ccc(C(=O)N[C@@H]2CCCC[C@@H]2NC(=O)CNC(=O)c2cc(C(F)(F)F)ccc2NC(=O)NC(C)C)cc1,-2%,.,.,.,.,.,.,.,.,.,.,
